Compound activity from PubChem BioAssay.
TDP1 cell noCPT = qHTS for Inhibitors of human tyrosyl-DNA phosphodiesterase 1 (TDP1): qHTS in cells in absence of CPT. AID 686978, 2013. Potency, µM (series often up to 46.2 µM), without a hit: at the top dose activity change, negative = growth inhibition, hits mostly inhibitors. DT40 Tdp1-/- hTDP1 cells, no CPT, ATP luminescence, 48 h. hit rate 15% among 420,000; also: potency is read from the fitted curve at half-maximal effect; % is scaled to controls: 0 for no effect and ±100 for the full control effect; nearly all actives have a fitted effect of over 55% in size
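Luminescent ATP content (CellTiter-Glo) served as the growth readout. Knockout chicken DT40 cells expressing human TDP1 were exposed to compounds without camptothecin for a minimum 48 hr at 37 °C.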
TGFb SMAD3 inh = blocks TGF-b signaling; HepG2 CAGA-GFP TGF-b/SMAD3 reporter, GFP fluorescence, 18 h; TGF-beta stimulated, 500 pg/mL final; AID 588855; hit rate 1.2% among 410,000; Potency, µM (highest dose often 46.1 µM), inactives show top-dose activity, negative = inhibition, actives largely listed as inhibitors; also: potency is read from the fitted curve at half-maximal effect; % is scaled to controls: 0 for no effect and ±100 for the full control effect; nearly all actives have a fitted effect of over 65% in size
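Inhibition was scored as loss of TGF-beta-induced (500 pg/mL final, 18 hours, 37 degrees C) GFP in HEPG2 cells carrying a CAGA-GFP reporter, in DMEM with 1% FBS. Well GFP was summed per cell; Activity was normalised to unstimulated and stimulated DMSO wells, then concentration-response fitting.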
IL1B secr inh = blocks inflammasome-driven IL-1 beta release | THP-1 LPS/ATP IL-1B secretion, AlphaLISA, 16 h; active compounds read low | activity change, % at 57.5 µM | hit rate 4.7% among 360,000; in the data active = activity change below about -50%; inconclusive = mostly about -30% to -49%; also: % is scaled to controls: 0 for no effect and ±100 for the full control effect
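THP-1 cells pretreated 1 hr with compounds (up to 57.5 uM final), then stimulated with LPS (250 ng/mL final) plus ATP (1.25 mM final); secreted IL-1B measured by AlphaLISA after 16 hr, decreased signal indicating inhibition.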
HepG2 tox = kills HepG2 cells in TGF-b inhibitor counter-screen; hit rate 0.76% among 410,000; Potency, µM (top dose mostly 46.1 µM), without a hit: top-dose activity change, negative = cytotoxicity, actives largely listed as cytotoxic; AID 588856; HepG2 CAGA-GFP viability, ATP luminescence, 18 h; also: potency is read from the fitted curve at half-maximal effect
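HepG2 CAGA-GFP cells (1000/well, DMEM with 1% FBS) received compound, then TGF-beta at 500 pg/mL final, and were incubated 18 hours at 37 degrees C. Viability was read by CellTiter-Glo luminescence. Media-only wells were set as complete cell-killing and DMSO as no toxicity.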
TDP1 cell CPT = DT40-hTDP1 cell growth loss with CPT; chicken DT40 Tdp1-/-;hTDP1 cells + 20 nM CPT, ATP luminescence, 48 h; hit rate 12% among 420,000; Potency, µM (titrated, usually from 46.2 µM), for the others: at the highest dose activity change, negative = growth inhibition, actives largely listed as inhibitors; also: potency is read from the fitted curve at half-maximal effect; % is scaled to controls: 0 for no effect and ±100 for the full control effect; nearly all actives have a fitted effect of over 55% in size
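Chicken DT40 Tdp1-/- cells stably complemented with human TDP1 were seeded at 400 cells/well in medium containing 20 nM camptothecin, exposed to pin-transferred compounds, and grown at 37 °C for at least 48 hr. Viability was read as ATP luminescence.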
TDP1 block = TDP1 (human) enzyme inhibition; Q9NUW8; recombinant TDP1, AlphaScreen DNA substrate cleavage; Potency, µM (top dose mostly 130 µM), inactives show at the top dose activity change, negative = inhibition, hits mostly inhibitors; hit rate 0.28% among 350,000; AID 485290; also: potency is read from the fitted curve at half-maximal effect; % is scaled to controls: 0 for no effect and ±100 for the full control effect; nearly all actives have a fitted effect of over 40% in size
Target sequence (Q9NUW8 whole entry, looked up): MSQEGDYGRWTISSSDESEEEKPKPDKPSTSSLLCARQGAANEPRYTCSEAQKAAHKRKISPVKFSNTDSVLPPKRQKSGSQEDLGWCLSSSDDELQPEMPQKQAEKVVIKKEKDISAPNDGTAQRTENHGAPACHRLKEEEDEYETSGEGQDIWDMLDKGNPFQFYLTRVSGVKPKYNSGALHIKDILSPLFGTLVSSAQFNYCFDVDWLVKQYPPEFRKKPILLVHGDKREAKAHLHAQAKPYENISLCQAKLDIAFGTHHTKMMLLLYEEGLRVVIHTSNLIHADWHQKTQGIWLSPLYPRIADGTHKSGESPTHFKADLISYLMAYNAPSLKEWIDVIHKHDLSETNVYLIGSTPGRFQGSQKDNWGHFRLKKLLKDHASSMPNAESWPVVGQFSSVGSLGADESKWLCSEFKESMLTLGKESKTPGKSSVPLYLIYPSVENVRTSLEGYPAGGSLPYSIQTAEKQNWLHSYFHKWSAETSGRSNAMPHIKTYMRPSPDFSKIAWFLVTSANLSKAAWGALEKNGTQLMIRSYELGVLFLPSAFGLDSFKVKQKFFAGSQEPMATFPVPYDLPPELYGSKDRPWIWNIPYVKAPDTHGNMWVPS
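Steps: enzyme plus compound, 15 min RT; add biotin/phosphotyrosine-FITC oligonucleotide (15 nM final), react 5 min; add donor/acceptor beads (10 ug/ml final), 10 min; read AlphaScreen. Tdp1 at 1 nM final.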
The depositor's hits bear a star; ? = inconclusive; nt = no result given; [ ] = another dose, or the depositor's remark. Most compounds without a hit are left out; they make up all but 19% or so of the library. Unless noted, calls follow the shape of the dose curve; as a rule, active = well fitted curve in the direction sought with a large enough effect; inconclusive = small, poorly fitted or top-dose-only effect, or another doubt; inactive = no such curve, though single readings can be large; an effect the other way counts as inactive or inconclusive.

SMILES	TDP1 cell noCPT	TGFb SMAD3 inh	IL1B secr inh	HepG2 tox	TDP1 cell CPT	TDP1 block
O=C(O)CCN1CCc2ccccc2C1c1cccs1 (centres undefined)	-8.1%	4.3%	0.0	1.9%	4.0%	-2.5%
CC1CC=CC2C1C(=O)N(Cc1ccccc1)C2c1ccc(F)c(-c2ccc(N(C)C)cc2)c1 (centres undefined)	nt	-5.1%	nt	-3.1%	nt	20.3%
O=C(O)c1cccc(Nc2ccnc(Nc3cccc(C(=O)O)c3)n2)c1	33.6%	0.0%	25.6	-0.4%	-6.0%	nt
Cc1nc2ccccn2c1C(O)(c1ccccc1)c1ccccc1	nt	nt	nt	nt	nt	-0.1%
COCC(=O)Nc1nc(-c2ccc(C)cc2)c(C)s1	?	3.7%	-4.6	-53.6%	-29.4%	5.2%
Cc1ccc(OCCn2cc(C(=S)N3CCCC3)c3ccccc32)cc1C	4.11µM*	-17.8%	-15.0	15.8µM*	8.2µM*	7.9%
COc1ccc2cc(C(=O)/C=C/c3cc(OC)c(OC)c(OC)c3)ccc2c1	20.6µM*	6.7%	-61.9*	-5.6%	25.9µM*	10.5%
CC(=O)Nc1ccc(NC(=O)C(=O)c2cn(CC(=O)N3CCCC3)c3ccccc23)cc1	-21.1%	-11.2%	9.1	-30.2%	0.4%	0.9%
Cc1cccc(NC(=O)c2nc[nH]c2C(=O)NCCCNC(=O)c2[nH]cnc2C(=O)Nc2cccc(C)c2)c1	?	1.8%	-0.8	-5.7%	-2.2%	-6.2%
COc1ccc(CNC(=O)CSc2ncc3c(n2)-c2cc(Cl)ccc2N(Cc2ccccc2)S3(=O)=O)cc1OC	11.6µM*	-9.5%	nt	-9.3%	14.6µM*	2.6%
COc1ccc([C@H]2CC(=O)C=C(c3ccc(CNC(=O)OC(C)(C)C)cc3)C2)cc1	23.1µM*	?	-8.2	-19.1%	?	0.6%
COc1cc2c3c(c1)c(N=NC(N)=S)c(O)n3C(C)(C)C=C2C	5.17µM*	-11.0%	-18.5	-9.1%	4.61µM*	8.2%
O=[N+]([O-])c1ccc(/C=C/c2ccnc3ccccc23)c([N+](=O)[O-])c1	20µM*	6.6%	nt	-9.7%	35.5µM*	nt
O=C(COc1ccccc1)Nc1cc(Cl)ccc1Cl	-25.0%	8.4%	26.7	-17.4%	?	nt
CC(C)C(=O)N[C@@H]1CCCN1C(=O)/C=C\c1ccccc1	nt	nt	nt	nt	nt	6.9%[21 µM]
Cc1ccc(S(=O)(=O)NCC(=O)N/N=C/c2ccc(Cl)cc2Cl)cc1	-3.5%	?	?	-50.8%	5.5%	2.3%
CC1(c2nnc(-c3ccncc3)o2)CC(c2ccc(Cl)cc2)=NO1 (centres undefined)	20.6µM*	-9.2%	-9.5	-23.4%	20.6µM*	nt
Cc1cn2c(=O)cc(COC(=O)c3cccc(NC(=O)COc4ccccc4Cl)c3)nc2s1	?	14.0%	nt	2.3%	?	3.8%
CC(C)(C)c1ccc(C(=O)NCCCN2CCN(CCCNC(=O)c3ccc(C(C)(C)C)cc3)CC2)cc1	9.2µM*	?	-80.6*	-105.3%	9.2µM*	-0.6%
Cn1c(CC(=O)Nc2ccccc2F)nnc1SCC(=O)Nc1nccs1	-14.6%	9.2%	10.8	0.7%	3.4%	-5.9%
O=C(NCc1cccc(Cl)c1)C1Cc2c(-c3ccccc3Oc3ccccc3)ccnc2O1 (centres undefined)	?	?	-11.7	-28.0%	23.1µM*	nt
Cc1cc(C)c(NC(=O)c2nc3ccccc3nc2N2CCCCC2)c(C)c1	25.9µM*	4.1%	nt	2.3%	?	7.4%
CN(C(=O)c1cccc(NC(=O)Cc2ccc(NC(=O)C3CCCN(C(=O)C4CCCC4)C3)cc2)c1)C1CCCCC1 (centres undefined)	16.4µM*	?	30.9	-0.9%	?	nt
CS(=O)(=O)NNC(=O)Cn1nnc(-c2ccc(OCc3ccccc3Cl)cc2)n1	-15.3%	-10.0%	-8.4	1.4%	-13.1%	nt
CCOC(=O)N1CCC(NC(=O)c2ccc3c(c2)N(C)C(=O)/C(=C/c2cccc(OC)c2)S3)CC1	18.4µM*	-5.7%	0.5	-6.5%	18.4µM*	1.6%
SMILES	TDP1 cell noCPT	TGFb SMAD3 inh	IL1B secr inh	HepG2 tox	TDP1 cell CPT	TDP1 block
O=C(C[N+]1(CC(O)c2ccccc2)CCOCC1)c1ccccc1 (centres undefined)	-12.0%	-25.7%	nt	-40.6%	1.2%	nt
Cc1cccc(-c2noc(-c3ccc(NCC4CCCO4)c([N+](=O)[O-])c3)n2)c1 (centres undefined)	?	-15.8%	nt	-6.6%	?	5.7%
Cc1sc2nc(SCC(=O)Nc3ccccc3F)[nH]c(=O)c2c1C	-22.0%	32.8%	16.0	1.5%	-6.0%	nt
O=C(N=Nc1c(O)[nH]c2ccccc12)c1cccs1	?	?	1.8	-33.8%	?	?
Cc1onc(-c2ccccc2Cl)c1C(=O)N1CC(C)OC(C)C1 (centres undefined)	-25.6%	-5.1%	14.3	9.7%	-19.9%	7.0%
COCCNC(=O)CSC1=N/C(=C/c2ccc(Cl)c(Cl)c2)C(=O)N1c1ccccc1F	20.6µM*	?	-99.2*	1.1%	14.6µM*	-1.8%
CCC(C)NC(=O)CN1C(=O)c2cccnc2Sc2ccccc21 (centres undefined)	5.7%	2.9%	nt	1.3%	?	3.2%
COc1cccc(NC(=O)COC(=O)c2c3c(nc4ccccc24)CCC(C)C3)c1 (centres undefined)	9.2µM*	?	-0.2	-54.7%	8.2µM*	1.9%
CNC(=O)c1[nH]cnc1C(=O)Nc1ccc(C)cc1	-10.4%	0.4%	11.4	-22.9%	-21.5%	5.0%
CCOC(=O)c1c(NC(C)=O)c2c3c(sc2n1Cc1nc(-c2ccc(Cl)cc2)oc1C)CCCC3	-21.0%	nt	nt	-34.8%	?	-4.9%
COc1ccc2[nH]c3c(c2c1)CCN1C(=O)C(CC(=O)NC/C=C(\C)CCC=C(C)C)C[C@H](C(=O)N2CCOCC2)[C@@]31CCC1CCCC1 (some centres undefined)	20.6µM*	-2.0%	11.7	-18.0%	14.6µM*	-0.8%[56.1 µM]
CCCCN(CCCNC(=O)c1c(C)oc2nc[nH]c(=O)c12)Cc1ccccc1	?	-21.3%	nt	-39.7%	6.9%	5.9%
CCOC(=O)CC(=O)CSc1nc2c(cc1C#N)CCCCC2	-3.0%	2.8%	43.6	-16.0%	2.9%	2.0%
CCN(CC)CCCNC(=O)c1oc2ccc(S(=O)(=O)N3CC(C)CC(C)C3)cc2c1C (centres undefined)	18.4µM*	0.0%	-51.5*	-65.1%	?	7.4%
COc1cc(Nc2ccn3nc(-c4ccccc4Cl)cc3n2)cc(OC)c1OC	20.6µM*	?	0.0	-46.7%	?	nt
Cc1ncc2c(c1CNC(=O)c1ccc3c(c1)OCO3)CCN(C(=O)c1cnsn1)C2	-1.7%	nt	nt	nt	6.3%[9.04 µM]	nt
Cc1cc(C)nc(SCC(=O)c2ccc(F)cc2)n1	-10.0%	10.2%	-4.3	-17.4%	-3.6%	2.3%
